Screens from PubChem BioAssay.
This is a sample that favours compounds with a hit; in the whole collection about 2.9% have one here.
KLK7 zymogen act: proKLK7 zymogen activators, primary screen, biochemical, fluorescence intensity; purified proKLK7, EDANS-DABCYL substrate fluorescence; 100% is mature enzyme control, 0% vehicle; activation, % at 7 µM; 370,000 compounds, 0.9% hits; AID 652039, 2013;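 active means activation above the mean of all tested compounds plus 3 SD, computed per campaign excluding outliers beyond control limits, cut at about 13% in these data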
ADAM17 inh: ADAM17 inhibitors, primary screen, biochemical, QFRET. recombinant ADAM17, EDANS/DABCYL FRET peptide cleavage. inhibition, % at 6.95 µM. 370,000 compounds, 0.83% hits. AID 720648, 2013;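 active means inhibition above the mean of compounds lying between control limits plus 3 SD, set per campaign, cut at about 8.5% in these data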;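 further: 0% = DMSO-only wells as the low control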
PLC-beta3 inh: human PLC-beta3 inhibitors, primary screen, biochemical, fluorescence | 1-phosphatidylinositol 4,5-bisphosphate phosphodiesterase beta-3 (Homo sapiens), Q01970 | Purified PLC-beta3, fluorogenic substrate | inhibition, % at 12.2 µM | 370,000 compounds, 0.18% hits; in the data active means inhibition above about 11%;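 further: 0% = median of compound wells on plate and 100% = full blocker control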
ADAM10 inh: human ADAM10 inhibitors, primary screen, biochemical, QFRET, HTS; AID 720582, 2013; Disintegrin and metalloproteinase domain-containing protein 10 (Homo sapiens), O14672; inhibition, % at 7 µM; recombinant ADAM10, EDANS/DABCYL FRET peptide cleavage, 3 h; 370,000 compounds, 0.62% hits;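 active means inhibition above a per-campaign cutoff equal to the mean of compounds falling between control-based bounds plus 3 SD, cut at about 20% in these data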;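 further: 0% = DMSO wells while the 100% control is not disclosed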
Target sequence (O14672 214-748 limits assumed): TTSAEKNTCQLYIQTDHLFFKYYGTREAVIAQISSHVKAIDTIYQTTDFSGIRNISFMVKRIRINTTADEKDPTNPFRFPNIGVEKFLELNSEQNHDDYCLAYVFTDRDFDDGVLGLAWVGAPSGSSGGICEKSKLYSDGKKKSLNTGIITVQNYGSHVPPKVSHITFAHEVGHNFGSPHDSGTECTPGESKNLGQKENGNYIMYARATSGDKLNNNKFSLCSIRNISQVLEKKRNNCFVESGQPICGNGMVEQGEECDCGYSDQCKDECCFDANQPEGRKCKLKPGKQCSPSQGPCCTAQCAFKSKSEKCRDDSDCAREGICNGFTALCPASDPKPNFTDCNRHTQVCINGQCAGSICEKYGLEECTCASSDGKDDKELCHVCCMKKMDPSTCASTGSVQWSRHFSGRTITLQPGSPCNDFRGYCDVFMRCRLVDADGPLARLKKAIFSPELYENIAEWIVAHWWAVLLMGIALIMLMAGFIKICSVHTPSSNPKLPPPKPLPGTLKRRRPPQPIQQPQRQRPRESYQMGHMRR
PLC-gamma1 inh: PLC-gamma1 enzyme inhibitors, primary screen, biochemical, fluorescence, purified enzyme. AID 720700, 2013. 1-phosphatidylinositol 4,5-bisphosphate phosphodiesterase gamma-1 (Homo sapiens), P19174. fluorogenic substrate. inhibition, % at 12.2 µM. 370,000 compounds, 0.84% hits; in the data active means inhibition above about 9.5%
Active calls of the source: *; i = inactive; nt = no result given.

SMILES	KLK7 zymogen act	ADAM17 inh	PLC-beta3 inh	ADAM10 inh	PLC-gamma1 inh
CN(C)c1ccc(NC(=O)CSc2nc3ccccc3c(=O)n2C2CCCCC2)cc1	-0.3	11.9*	0.7	11.8	0.7
CC1(C)CC(Cc2ccc(C(=O)c3ccccc3)cc2)N(C(=O)OC(C)(C)C)N1 (stereo not drawn)	0.3	7.9	8.8	7.1	11.3*
C[C@@H]1CCC(=O)N(C[C@@H](C)CSc2ccccc2)CC1	0.8	6.7	7.2	10.7	10.9*
CCCC(NC(=O)COc1cc2c(c3oc(=O)c(C)c(C)c13)CCC(C)(C)O2)C(=O)O (stereo not drawn)	-1.7	-282.3	-334.9	i	-235.9
O=c1cc(CN2CCN(c3ccccc3)CC2)nc2scc(-c3ccccc3)n12	0.7	-4.0	-14.8	0.6	-7.4
CCc1cc(Cn2nc(-c3ccccc3)cc2C(=O)NCc2cccs2)on1	0.8	16.3*	4.7	37.1*	3.8
COC(=O)[C@@H]1C[C@@H](c2ccccc2)[C@H](C)C1(C)C	0.1	-4.1	6.1	2.6	9.7*
Cc1cc(NC(=O)/C=C/c2ccccc2Cl)no1	-0.2	2.1	5.2	7.1	3.8
O=C(NC(CC(=O)N1CCN(c2ccccc2O)CC1)c1ccccc1)c1ccccc1Cl (stereo not drawn)	0.1	-2.2	-3.8	-5.7	-0.4
CN(C)c1ccc(NC(=S)OC2CCC23CCC(c2ccccc2)CC3)cc1 (stereo not drawn)	0.1	-5.0	4.5	-6.4	2.5
COc1ccc(CN(C(=O)CSc2nnc(-c3c[nH]c4ccccc34)o2)c2ccc(F)cc2)cc1OC	0.6	8.1	4.5	21.5*	4.8
Cc1cccc(C2C3=C(Nc4[nH]n(-c5ccccc5)c(=O)c42)c2ccccc2C3=O)c1 (stereo not drawn)	0.0	9.8*	-1.3	16.4	-3.1
CCc1c2c(nc3ccc(OC(=O)N4CCC(N5CCCCC5)CC4)cc13)-c1cc3c(c(=O)n1C2)COC(=O)[C@]3(O)CC	63.0*	i	i	i	i
O=C(CSc1cccc2cccnc12)OCC(=O)c1ccccc1	73.3*	-65.3	-92.7	-221.8	-75.0
O=C(CN1CCCN(S(=O)(=O)c2ccc(Br)s2)CC1)Nc1ccc(Cl)cc1	-0.1	1.6	-25.0	20.0*	-2.1
CNC[C@H]1Oc2cc(Br)ccc2S(=O)(=O)N([C@H](C)CO)C[C@H]1C	-0.6	-3.7	5.7	-16.6	1.3
O=[N+]([O-])c1ccc(N/N=C/c2ccc(O)c(O)c2O)c(S(=O)(=O)N2CCOCC2)c1	0.2	7.0	-0.4	14.3	10.6*
CCOC(=O)CC(=O)CSc1nc2c(sc(=S)n2-c2ccc(OCC)cc2)c(=O)[nH]1	-0.2	1.0	4.2	3.8	2.6
COc1ccccc1C=NNC(=O)c1ccncc1	1.4	0.7	1.8	1.3	-3.4
Cc1ccc(CN(CC(=O)NCCc2ccccc2)C(=O)c2csnn2)cc1	-0.1	-1.8	-2.1	0.6	-1.1
CN=C1S/C(=C/c2cc(C)n(-c3ccc(Cl)cc3F)c2C)C(=O)N1C	nt	-3.6	-18.8	-1.7	-10.6
Cn1c(SCC(=O)NC2CCCCC2)nnc1-c1cccnc1	0.1	-0.1	-6.6	-10.9	-1.1
COc1ccc(S(=O)(=O)N2CCCc3nc(-c4ccccc4)ccc32)cc1	0.6	2.3	1.6	0.5	-2.0
CCCNC(=O)C(=O)Nc1ccc(N(C)C)cc1	0.4	6.6	8.0	10.1	11.3*
COc1ccc(-n2c(=S)[nH]c3cc(C(=O)Nc4ccc(F)cc4)ccc3c2=O)c(OC)c1	-0.3	7.4	-7.7	4.3	1.3
SMILES	KLK7 zymogen act	ADAM17 inh	PLC-beta3 inh	ADAM10 inh	PLC-gamma1 inh
CC(=O)Nc1nc(-c2ccc(Cl)cc2)nc(C)c1C(C)=O	-0.5	-1.8	-1.8	-2.2	-2.6
Cc1ccc2ccc(C(Nc3ccccn3)c3ccccc3)c(O)c2n1 (stereo not drawn)	0.8	7.7	-6.4	24.6*	-5.2
O=S(=O)(Nc1ccc(N=Nc2ccc(O)c3ccccc23)cc1)c1ccccc1	-0.7	14.3*	-4.6	15.5	6.8
O=C(Cc1ccccc1)Nc1ncnc2c1C(c1ccccc1)c1c(ccc3ccccc13)O2 (stereo not drawn)	-0.2	-4.1	-1.6	-7.7	-3.8
S=C(Nc1ccc(Cl)c(Cl)c1)NC1CCN(Cc2ccccc2)CC1	0.4	3.7	2.0	19.8*	2.0
CNC[C@H](CC1CCCCC1)NC[C@H](Cc1ccccc1)NCCC12CC3CC(CC(C3)C1)C2	-0.4	-3.4	4.2	-1.2	10.0*
COCCNC(=O)C(c1ccc(C)cc1)N(Cc1ccccc1)C(=O)CCC(=O)Nc1ccccn1 (stereo not drawn)	0.6	-2.0	-9.6	1.6	0.4
CN(C)CCCn1cnc2c1c(=O)[nH]c(=O)n2Cc1ccccc1	-0.1	-5.5	-9.7	5.8	4.3
Nc1ccc(-c2nc3ncccc3o2)c(Cl)c1	3.9	-249.8	-218.3	i	-209.1
CCOC(=O)c1nc(NCc2ccccc2)sc1C	0.5	-2.2	-2.8	-3.0	-0.2
Cc1ccc(S(=O)(=O)N2CCOCC2)cc1C(=O)OCC(=O)NCCc1ccc(F)cc1	-0.1	-5.1	-2.1	-4.3	-3.5
CCCC(C)C(=O)Nc1ccc2c(c1)OCCO2 (stereo not drawn)	0.2	-2.9	2.9	-12.1	1.2
CCOc1cc(N2CCOCC2)c(OCC)cc1NC(=O)CN1CCc2ccccc2C1	-0.6	-1.2	10.7*	6.2	8.4
O=C(C1CCCN(S(=O)(=O)c2ccc(F)cc2)C1)N1CCN(Cc2ccccc2)CC1 (stereo not drawn)	0.2	-0.6	4.0	5.6	1.2
COc1cc(CNC(=O)CCCC(=O)c2ccccc2)cc(OC)c1OC	0.1	1.8	-1.2	1.5	9.9*
CN(C(=O)CN1CCN(c2cc(-c3ccc(-c4ccccc4)cc3)ncn2)CC1)c1ccccc1	-0.8	4.6	-6.7	-3.2	-10.9
Cc1cccc(-n2nc3c(c2NC(=O)c2ccco2)CSC3)c1C	0.6	9.1*	-6.6	16.2	-3.4
O=C(Nc1ccc(S(=O)(=O)N2CCOCC2)cc1)c1cc(-c2cc(Cl)ccc2O)n[nH]1	-0.4	5.3	-5.4	26.6*	4.9
O=C(c1ccc(Cl)c(Cl)c1)N1CCC(=O)N(C(COCc2cccc(Cl)c2)Cc2ccccc2)CC1 (stereo not drawn)	0.9	12.7*	1.4	28.5*	4.8
O=C1Cc2ccccc2C(=O)N1	0.5	-1.8	-0.5	-15.1	10.7*
